# Screening results from PubChem.
# HT1080 IDH1KD tx – qHTS for induction of synthetic lethality in tumor cells producing 2HG: qHTS for the HT-1080-IDH1KD cell line; 360,000 compounds, 2% hits; Potency, µM (top dose mostly 46.1 µM), for the others: top-dose activity, negative = toxicity, hits mostly cytotoxic; HT-1080 IDH1 knockdown viability, ATP luminescence, 48 h;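 also: potency is read from the fitted curve at half-maximal effect; 0% = DMSO wells and -100% = cell-free medium wells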
#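 Luminescent ATP read-out (CellTiter-Glo, 10 min at room temperature) after 48 h compound exposure at 37 °C gave viability of IDH1-knockdown HT-1080 cells. Activity was normalised to DMSO and cell-free wells, then fitted as concentration-response curves.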
# DT40 TDP1 no CPT – qHTS for Inhibitors of human tyrosyl-DNA phosphodiesterase 1 (TDP1): qHTS in cells in absence of CPT | DT40 Tdp1-/- hTDP1 cells, no CPT, ATP luminescence, 48 h | Potency, µM (top dose mostly 46.2 µM), without a hit: at the highest dose activity change, negative = growth inhibition, actives largely listed as inhibitors | 420,000 compounds, 15% hits | AID 686978, 2013; also: potency is read from the fitted curve at half-maximal effect; nearly all actives have a fitted effect of over 55% in size
#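 Growth of hTDP1-complemented DT40 Tdp1-knockout cells is measured by ATP luminescence after at least 48 hr compound exposure at 37 °C, with DMSO substituting for the 20 nM CPT used in the parallel screen.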
# HT1080-NT tox – qHTS for induction of synthetic lethality in tumor cells producing 2HG: qHTS for the HT-1080-NT fibrosarcoma cell line; HT-1080-NT fibrosarcoma viability, CellTiter-Glo ATP luminescence, 48 h; Potency, µM (doses to about 46.1 µM), without a hit: top-dose activity, negative = less viability, most hits filed as cytotoxic; 360,000 compounds, 1.6% hits;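 also: NT is the 2HG producing partner of a matched IDH1 knockdown line; potency is read from the fitted curve at half-maximal effect; 0% = DMSO-treated cells and -100% = media-only wells without cells; nearly all actives have a fitted effect of over 55% in size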
#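 Toxicity toward the 2HG-producing NT line was scored as %Activity, normalised to DMSO and no-cell wells, from CellTiter-Glo luminescence after 48 hours' treatment.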
# ELG1 DNA repair – qHTS screen for small molecules that inhibit ELG1-dependent DNA repair in human embryonic kidney (HEK293T) cells expressing luciferase-tagged ELG1; HEK293T ELG1-luciferase reporter, luminescence, 16 h; DNA damage induced by 5-fluorouridine; Potency, µM (highest dose often 46.1 µM), for the others: top-dose activity change, negative = inhibition, hits mostly inhibitors; 330,000 compounds, 2.3% hits; also: potency is read from the fitted curve at half-maximal effect; nearly all actives have a fitted effect of over 55% in size
#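 5-Fluorouridine DNA damage + compound/DMSO, 2,000 cells/well, 16 h, 37 °C/5% CO2. ONE-Glo, 30 min RT, luminescence. Readout = decrease in reporter signal.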
# IL-1B inflam inh – qHTS for Inhibitors of Inflammasome Signaling: IL-1-beta AlphaLISA Primary Screen; 360,000 compounds, 4.7% hits; activity change, % at 57.5 µM; AID 743279, 2014; THP-1 LPS/ATP IL-1B secretion, AlphaLISA, 16 h; stronger effect = lower value; in the data active = activity change below about -50%; inconclusive = mostly about -30% to -49%
#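 Secreted IL-1B measured by AlphaLISA bead assay after 16 h compound exposure of THP-1 cells; compounds (final up to 57.5 uM) added 1 h before LPS (250 ng/mL) and ATP (1.25 mM) stimulation; lower signal means less secretion.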
# DT40 TDP1 CPT – qHTS for Inhibitors of human tyrosyl-DNA phosphodiesterase 1 (TDP1): qHTS in cells in presence of CPT; Potency, µM (top dose mostly 46.2 µM), for inactives: top-dose activity change, negative = growth inhibition, usual class: inhibitors; chicken DT40 Tdp1-/-;hTDP1 cells + 20 nM CPT, ATP luminescence, 48 h; 420,000 compounds, 12% hits; AID 686979, 2013; also: potency is read from the fitted curve at half-maximal effect; nearly all actives have a fitted effect of over 55% in size
#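 Cell growth measured by CellTiter-Glo luminescence after a minimum 48 h, 37 C compound exposure with 20 nM CPT in Tdp1-knockout DT40 cells stably expressing hTDP1, seeded 400/well; qHTS titration format.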
# ELG1 FLuc counter – qHTS screen for small molecules that inhibit ELG1-dependent DNA repair: Hit Confirmation in Cell-Based Luciferin Assay; shares compounds with ELG1 DNA repair; cell-free firefly luciferase luminescence counter-screen, ViewLux; Potency, µM (top dose mostly 46.1 µM), for inactives: top-dose activity change, negative = inhibition, usual class: inhibitors; 350 compounds, 3% hits; AID 624247, 2012; also: potency is read from the fitted curve at half-maximal effect
# ELG1 Luc conf – HTS assay for small molecules that inhibit ELG1-dependent DNA repair in human embryonic kidney (HEK293T) cells expressing luciferase-tagged ELG1: Hit Confirmation; 670 compounds, 68% hits; HEK293T ELG1-luciferase levels, luminescence; cells co-treated with 5-fluorouridine; shares compounds with ELG1 DNA repair; AID 624248, 2012; Potency, µM (titrated, usually from 46.1 µM), for the others: at the highest dose activity change, negative = inhibition, usual class: inhibitors; also: potency is read from the fitted curve at half-maximal effect; nearly all actives have a fitted effect of over 55% in size
# Target sequence (Q96QE3 whole entry, looked up): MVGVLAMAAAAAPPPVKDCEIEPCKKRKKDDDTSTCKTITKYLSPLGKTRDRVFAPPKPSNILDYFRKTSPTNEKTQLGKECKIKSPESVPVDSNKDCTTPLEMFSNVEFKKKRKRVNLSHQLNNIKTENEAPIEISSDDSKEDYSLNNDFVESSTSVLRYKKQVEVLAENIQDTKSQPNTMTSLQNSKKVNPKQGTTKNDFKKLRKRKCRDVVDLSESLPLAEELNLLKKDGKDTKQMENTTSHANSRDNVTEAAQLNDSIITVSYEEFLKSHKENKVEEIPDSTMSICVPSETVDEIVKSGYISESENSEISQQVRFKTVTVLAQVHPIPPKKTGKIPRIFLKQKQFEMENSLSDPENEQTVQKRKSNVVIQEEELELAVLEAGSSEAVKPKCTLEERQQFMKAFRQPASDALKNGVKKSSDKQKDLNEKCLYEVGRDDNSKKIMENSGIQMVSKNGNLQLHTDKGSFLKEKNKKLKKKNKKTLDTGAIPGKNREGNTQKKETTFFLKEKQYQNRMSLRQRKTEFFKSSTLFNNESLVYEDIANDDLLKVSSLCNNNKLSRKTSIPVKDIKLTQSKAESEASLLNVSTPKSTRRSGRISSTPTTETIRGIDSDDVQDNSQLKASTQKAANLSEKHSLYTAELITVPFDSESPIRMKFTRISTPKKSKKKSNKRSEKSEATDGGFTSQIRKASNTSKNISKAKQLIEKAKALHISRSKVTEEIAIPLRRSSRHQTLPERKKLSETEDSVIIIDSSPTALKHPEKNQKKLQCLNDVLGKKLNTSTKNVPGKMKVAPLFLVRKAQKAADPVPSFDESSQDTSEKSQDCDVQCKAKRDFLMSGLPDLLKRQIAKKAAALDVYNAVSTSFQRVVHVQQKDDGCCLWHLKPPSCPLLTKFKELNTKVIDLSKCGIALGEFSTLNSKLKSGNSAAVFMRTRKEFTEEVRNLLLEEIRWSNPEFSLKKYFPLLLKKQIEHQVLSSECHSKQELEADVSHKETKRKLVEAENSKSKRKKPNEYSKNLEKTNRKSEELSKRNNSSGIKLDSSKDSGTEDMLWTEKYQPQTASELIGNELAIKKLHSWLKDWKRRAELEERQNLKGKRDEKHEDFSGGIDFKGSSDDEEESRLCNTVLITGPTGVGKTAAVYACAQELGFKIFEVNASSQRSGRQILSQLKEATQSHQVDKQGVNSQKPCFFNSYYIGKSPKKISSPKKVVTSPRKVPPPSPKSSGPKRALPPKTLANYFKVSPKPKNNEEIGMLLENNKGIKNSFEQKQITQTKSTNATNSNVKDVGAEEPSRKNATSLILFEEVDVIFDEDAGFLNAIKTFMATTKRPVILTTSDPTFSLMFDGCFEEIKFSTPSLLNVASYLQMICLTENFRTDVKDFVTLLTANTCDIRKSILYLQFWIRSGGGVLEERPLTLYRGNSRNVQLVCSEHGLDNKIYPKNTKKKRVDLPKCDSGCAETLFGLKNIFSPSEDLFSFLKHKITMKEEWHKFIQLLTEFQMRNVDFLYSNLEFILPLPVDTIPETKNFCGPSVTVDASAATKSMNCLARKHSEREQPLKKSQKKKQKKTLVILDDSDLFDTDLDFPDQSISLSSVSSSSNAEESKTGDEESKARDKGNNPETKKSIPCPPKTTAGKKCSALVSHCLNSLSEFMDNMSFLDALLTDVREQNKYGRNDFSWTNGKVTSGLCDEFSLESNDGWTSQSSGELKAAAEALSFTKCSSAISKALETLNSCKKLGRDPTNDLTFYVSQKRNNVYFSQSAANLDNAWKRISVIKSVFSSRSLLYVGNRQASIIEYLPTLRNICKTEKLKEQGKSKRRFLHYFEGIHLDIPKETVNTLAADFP
# ELG1-Luc MMS – MMS-stimulated human ELG1 repair inhibition, confirmed; shares compounds with ELG1 DNA repair; HEK293T luciferase-tagged ELG1 level, MMS stimulated; Potency, µM (titrated, usually from 46.1 µM), inactives show at the top dose activity change, negative = inhibition, usual class: inhibitors; 670 compounds, 53% hits; AID 624249; also: potency is read from the fitted curve at half-maximal effect; nearly all actives have a fitted effect of over 60% in size
# ELG1 5-FU – qHTS screen for small molecules that inhibit ELG1-dependent DNA repair: Hit Confirmation with 5FU Viability; shares compounds with ELG1 DNA repair; cell viability with 5-FU, ELG1-dependent repair; Potency, µM (titrated, usually from 46.1 µM), without a hit: top-dose activity change, negative = viability loss, hits mostly cytotoxic; 670 tested, under 10 active; AID 624250, 2012;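 also: ELG1-luc HEK293T cells cotreated with 5-fluorouridine at 10 µM final; potency is read from the fitted curve at half-maximal effect; viability measured 16 h after compound addition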
# ELG1 MMS viab – qHTS screen for small molecules that inhibit ELG1-dependent DNA repair: Hit Confirmation with MMS Viability; shares compounds with ELG1 DNA repair; AID 624251, 2012; 670 compounds, 33% hits; Cell viability with MMS, ELG1-dependent DNA repair; Potency, µM (series often up to 46.1 µM), for the others: top-dose activity change, negative = viability loss, usual class: cytotoxic;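 also: ELG1-luc HEK293T cells co-treated with 10 µM MMS; potency is read from the fitted curve at half-maximal effect; viability read 16 h after compound addition; nearly all actives have a fitted effect of over 60% in size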
# Cell viab unstim – qHTS screen for small molecules that inhibit ELG1-dependent DNA repair: Hit Confirmation with Unstimulated Viability Assay; Potency, µM (series often up to 45.9 µM), inactives show top-dose activity change, negative = loss of viability, actives largely listed as cytotoxic; shares compounds with ELG1 DNA repair; cell viability counter-screen, unstimulated, luminescence; 900 compounds, 8% hits;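 also: potency is read from the fitted curve at half-maximal effect; compound exposure lasted 16 hours before reading; nearly all actives have a fitted effect of over 55% in size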
# FLuc enzyme – qHTS screen for small molecules that inhibit ELG1-dependent DNA repair: Hit Confirmation in Biochemical Luciferin Assay | AID 624253, 2012 | purified firefly luciferase, luminescence counter-screen | shares compounds with ELG1 DNA repair | Potency, µM (doses to about 57.5 µM), for the others: top-dose activity, negative = inhibition, most hits filed as inhibitors | 350 compounds, 10% hits; also: potency is read from the fitted curve at half-maximal effect
# * hit, by the source's call; ? = inconclusive; . = no result given; [ ] = another dose, or the depositor's remark. Only some compounds are listed: those with a hit (about 19% of all), similar ones and a draw of the others. Unless noted, calls follow the shape of the dose curve; as a rule, active = well fitted curve in the direction sought with a large enough effect; inconclusive = small, poorly fitted or top-dose-only effect, or another doubt; inactive = no such curve, though single readings can be large; an effect the other way counts as inactive or inconclusive. Unless noted, % is scaled to controls: 0 for no effect and ±100 for the full control effect.
SMILES,HT1080 IDH1KD tx,DT40 TDP1 no CPT,HT1080-NT tox,ELG1 DNA repair,IL-1B inflam inh,DT40 TDP1 CPT,ELG1 Luc conf,ELG1-Luc MMS,ELG1 5-FU,ELG1 MMS viab,Cell viab unstim,others
CN(CC(=O)Nc1ccccc1Cl)CC(=O)Nc1sc2c(c1C(N)=O)CCC2,-2%,18µM*,-12%,4.6µM*,?,26µM*,16µM*,?,10%,-5%,?,
NC(=O)c1ncn([C@@H]2O[C@H](CNC(=O)[C@H](N)CSCc3ccccc3)[C@@H](O)[C@H]2O)n1,8%,12%,13%,.,51,18%,.,.,.,.,.,
CCOc1ccc(C(=O)N2CCc3ccccc32)cc1OCC,-11%,-29%,-5%,-4%,15,-20%,.,.,.,.,.,
Cc1nn(C)c(C)c1/C=C/C(=O)c1ccc(Cl)cc1Cl,-23%,13µM*,-17%,4.1µM*,-68*,8.2µM*,5%,1.6µM*,-5%,2.2µM*,?,
CC(C)CN(C)c1ccc(/C=C2\C=Cc3ccccc32)cc1,.,2.5µM*,.,.,.,2.8µM*,.,.,.,.,?,
COc1cc(C(=O)NCc2ccccc2)cc(Br)c1OC,6%,?,10%,3.7µM*,-29,22%,?,-6%,?,12%,6%,
CCCN(CCC)C(=O)C(c1ccccc1)C1(O)CCCCC1 (stereo not drawn),1%,?,0%,.,-13,?,.,.,.,.,.,
O=c1c2ccccc2oc2ccc(-c3ccoc3)cc12,.,?,.,.,.,-107%,.,.,.,.,?,
COc1cc(C(=O)NCCOc2cc(C)ccc2C(C)C)cc(OC)c1OC,?,12µM*,?,4.6µM*,-63*,?,14µM*,7.1µM*,-4%,5.6µM*,?,
O=C(NC1CCCC1)c1cc(-c2cccs2)on1,?,?,?,?,4,?,.,.,.,.,-12%,
O=C1NC(=O)C(Cc2ccc(O)cc2)N1 (stereo not drawn),11%,15%,7%,.,6,7%,.,.,.,.,.,
CC(=O)c1cccc(NC(=O)c2cc(-c3ccco3)on2)c1,5%,-28%,8%,2%,3,-4%,.,.,.,.,.,
COc1ccc(CNc2ncnc3sccc23)cc1,23µM*,4.1µM*,?,1.8µM*,35,5.8µM*,?,2.8µM*,0%,2.8µM*,?,
CN1CCN(c2nc(-c3ccncc3)nc3ccccc23)CC1,?,?,?,-16%,-57*,?,?,?,-16%,-5%,?,ELG1 FLuc counter=18%;FLuc enzyme=0%
CC(C)C(=O)Nc1ccc(Sc2ccc(F)cc2)cc1,-4%,16µM*,2%,10%,-3,16µM*,.,.,.,.,.,
CN(C)S(=O)(=O)c1cccc(CSCc2cccc(S(=O)(=O)N(C)C)c2)c1,?,2.6µM*,?,1.3µM*,?,5.8µM*,?,1.1µM*,-13%,1.1µM*,?,
CCOc1ccc2ccccc2c1/C=N/NC(=O)CNC(=O)c1ccccc1F,-5%,?,2%,-17%,-30,-18%,.,.,.,.,.,
Cc1cccc(C(=O)NNS(=O)(=O)c2ccc(F)cc2)c1O,-6%,?,-9%,-12%,-11,?,.,.,.,.,.,
COc1ccccc1/C=C/C=N/N1CCN(Cc2ccc(Cl)cc2)CC1,?,?,1%,5%,?,?,.,.,.,.,.,
CN(Cc1ccccc1)c1ccc(C(CC(N)=O)NC(=O)Cc2cccc3ccccc23)cc1[N+](=O)[O-] (stereo not drawn),6%,2%,-2%,-4%,-3,-20%,.,.,.,.,.,
CCC(C)n1c(=O)c2sccc2n2c(CCCC(=O)N3CCC(C(N)=O)CC3)nnc12 (stereo not drawn),-1%,-2%,-8%,14%,0,-1%,.,.,.,.,.,
CCN1CCc2nc3sc(C(=O)Nc4cccnc4Cl)c(N)c3cc2C1,-2%,?,4%,-28%,?,?,.,.,.,.,.,
